# Screening results from PubChem.
# Most compounds without a hit are left out; they make up all but 19% or so of the library.
# Giardia kill: kills Giardia lamblia; Giardia lamblia trophozoite viability; activity change, % at 7.66 µM, hits read low; actives 0.15% (n = 340,000); in the data active = activity change below about -80%; inconclusive = between about -30% and that limit;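 note: parasites exposed to compound for two days anaerobically before the ATP read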
#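 Trophozoites 100 cells/well + cpd; 48 hrs, 37 deg C, anaerobic. ATPLite 1-Step added, 15-30 min RT, luminescence read (ATP-based viability).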
# ELG1 DNA repair: ELG1-dependent DNA repair inhibition; HEK293T ELG1-luciferase reporter, luminescence, 16 h; DNA damage induced by 5-fluorouridine; Potency, µM (titrated, usually from 46.1 µM), usual class: inhibitors; actives 2.3% (n = 330,000); AID 504467; note: nearly all actives have a fitted effect of over 55% in size
#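 Overnight (16 hr) co-exposure of 2,000 cells/well to 5-fluorouridine and compound at 37 °C preceded detection. Luciferase was quantified via ONE-Glo luminescence; loss of signal denotes inhibition.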
# DT40 TDP1 CPT: DT40-hTDP1 cell growth loss with CPT; Potency, µM (series often up to 46.2 µM), actives largely listed as inhibitors; actives 12% (n = 420,000); chicken DT40 Tdp1-/-;hTDP1 cells + 20 nM CPT, ATP luminescence, 48 h; note: nearly all actives have a fitted effect of over 55% in size
#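 Cell growth measured by CellTiter-Glo luminescence after a minimum 48 h, 37 C compound exposure with 20 nM CPT in Tdp1-knockout DT40 cells stably expressing hTDP1, seeded 400/well; qHTS titration format.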
# IL1B secr inh: inhibitors of inflammasome signaling (IL-1 beta secretion); THP-1 LPS/ATP IL-1B secretion, AlphaLISA, 16 h; stronger effect = lower value; activity change, % at 57.5 µM; actives 4.7% (n = 360,000); AID 743279; in the data active = activity change below about -50%; inconclusive = mostly about -30% to -49%
#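 Secreted IL-1B measured by AlphaLISA bead assay after 16 h compound exposure of THP-1 cells; compounds (final up to 57.5 uM) added 1 h before LPS (250 ng/mL) and ATP (1.25 mM) stimulation; lower signal means less secretion.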
# DT40 TDP1 no CPT: qHTS for Inhibitors of human tyrosyl-DNA phosphodiesterase 1 (TDP1): qHTS in cells in absence of CPT. DT40 Tdp1-/- hTDP1 cells, no CPT, ATP luminescence, 48 h. Potency, µM (titrated, usually from 46.2 µM), most hits filed as inhibitors. actives 15% (n = 420,000). AID 686978, 2013; note: nearly all actives have a fitted effect of over 55% in size
#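 Compound effects on proliferation are scored in DT40 Tdp1-/-;hTDP1 cells in the absence of CPT. ATP levels (CellTiter-Glo luminescence) are recorded after a ≥48 hr, 37 °C incubation.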
# TDP1 inh: TDP1 (human) enzyme inhibition | Q9NUW8 | recombinant TDP1, AlphaScreen DNA substrate cleavage | Potency, µM (highest dose often 130 µM), actives largely listed as inhibitors | actives 0.28% (n = 350,000) | AID 485290; note: nearly all actives have a fitted effect of over 40% in size
# Target sequence (Q9NUW8 whole entry, looked up): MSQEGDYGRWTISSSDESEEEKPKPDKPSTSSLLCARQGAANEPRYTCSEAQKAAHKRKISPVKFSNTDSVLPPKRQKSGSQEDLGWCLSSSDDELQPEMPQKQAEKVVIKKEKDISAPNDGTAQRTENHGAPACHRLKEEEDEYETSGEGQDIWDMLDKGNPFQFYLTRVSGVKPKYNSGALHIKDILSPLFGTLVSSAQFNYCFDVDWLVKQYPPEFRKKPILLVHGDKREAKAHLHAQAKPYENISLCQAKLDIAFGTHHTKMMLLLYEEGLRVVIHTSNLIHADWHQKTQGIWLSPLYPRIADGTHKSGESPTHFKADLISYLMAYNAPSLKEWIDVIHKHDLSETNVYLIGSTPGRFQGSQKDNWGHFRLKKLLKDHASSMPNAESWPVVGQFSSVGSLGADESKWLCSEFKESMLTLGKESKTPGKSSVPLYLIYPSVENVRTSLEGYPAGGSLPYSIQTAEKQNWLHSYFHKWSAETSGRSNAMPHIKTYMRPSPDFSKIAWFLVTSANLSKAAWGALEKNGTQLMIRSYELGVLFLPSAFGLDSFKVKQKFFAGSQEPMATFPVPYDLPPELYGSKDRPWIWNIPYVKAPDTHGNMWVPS
#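 Here, a 5' biotin and 3' phosphotyrosine-FITC DNA oligonucleotide reports Tdp1 activity: intact substrate bridges AlphaScreen beads, while cleavage leaves a 3' phosphate and drops signal. All incubations at room temperature.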
# A number is an active result; n = inactive; u = inconclusive; x = not tested or not shown; [ ] = remark or other dose. Unless noted, calls come from the whole dose curve; as a rule, active = well fitted curve in the direction sought with a large enough effect; inconclusive = small, poorly fitted or top-dose-only effect, or another doubt; inactive = no such curve, though single readings can be large; an effect the other way counts as inactive or inconclusive.
SMILES,Giardia kill,ELG1 DNA repair,DT40 TDP1 CPT,IL1B secr inh,DT40 TDP1 no CPT,TDP1 inh
O=C(CSc1nc2c([nH]c3ccccc32)c(=O)n1-c1cccc(Cl)c1)N1CCCC1,x,x,n,x,n,n
S=C(NC1CCCCC1)N(CCc1ccccc1)CCc1ccccc1,n,n,u,n,u,n
COc1ccc(C)cc1NC(=O)CSc1ccc(-c2sc(C)nc2C)nn1,n,n,13µM,u,u,n
O=C(O)CSc1ncnc2sc3c(c12)CCC3,n,u,u,n,u,x
CCCCN1C(=O)C(=O)N(CC(=O)N2N=C3/C(=C/c4ccco4)CCCC3C2c2ccco2)C1=O (stereo not given),n,u,n,n,n,n
COc1ccc(Cl)cc1N(CC(=O)NC1CC2CCC1C2)S(=O)(=O)c1ccccc1 (stereo not given),n,n,21µM,n,u,n
COC(=O)[C@@]1(C)[C@H]2C(=O)N(Cc3ccccc3)C(=O)[C@H]2[C@H]2CN(C)C(=NC3CCCCC3)N21,n,u,n,n,n,x
COC(=O)c1c(NC(=O)COC(=O)CNC(=O)c2ccco2)sc(C)c1C,n,n,n,n,n,n
COc1cccc(/C(C)=N/Nc2ccc(S(=O)(=O)N3CCCCC3)cn2)c1,n,n,u,n,2.9µM,n
Cc1ccc(O)c(C(=O)c2cc(C(=O)NCCc3ccccc3)c(=O)n(CCc3ccccc3)c2)c1,n,u,u,n,16µM,n
O=C1CC(c2ccco2)CC(O)=C1C=Nc1ccccc1-c1ccccc1 (stereo not given),n,n,18µM,n,u,n
Cc1cccc(C)c1N=Cc1c(O)n(-c2nccs2)c(=O)c2ccccc12,n,u,15µM,-50,21µM,n
O=C(CCN1C(=O)/C(=C/c2ccccc2)SC1=S)NCCc1ccc(O)cc1,n,n,16.4µM,n,u,n
Cc1oc(C)c2c(=O)ccc3c(c12)OC(N)=C(C#N)C3c1ccc(F)cc1 (stereo not given),n,n,u,n,u,n
Cc1nc(Nc2ccc(Cl)c(Cl)c2)sc1C(=O)Nc1ccccc1,n,u,6.5µM,n,15µM,n
CC1(c2nnc(Cc3ccccc3)o2)CC(c2ccc(OC(F)(F)F)cc2)=NO1 (stereo not given),n,n,u,n,u,n
CCN1C(=O)/C(=C\c2ccc(-c3cccc(C(=O)OC)c3)o2)SC1=Nc1ccc(C(=O)O)cc1,x,n,x,x,x,x
Cc1cccc(NC(=S)NCc2ccc3c(c2)cc(C)n3C)c1C,n,25.9µM,11.6µM,n,14.6µM,n
Cc1ccc(-c2nc3c4cnn(-c5cc(Cl)ccc5Cl)c4ncn3n2)cc1,x,x,n,x,n,n
O=c1cc(N2CCc3ccccc3C2)[nH]c(=O)n1C1CCCCC1,n,n,1.8µM,n,u,n
COc1cc(OC)cc(C(=O)Nc2cccc(NC(=O)c3ccccc3)c2)c1,n,16.4µM,n,n,u,x
Cn1nc(-c2ccccc2)c(C(O)c2ccccc2C(F)(F)F)c1Cl (stereo not given),n,n,n,n,n,n
Cc1nnc(NCc2ccco2)c2ccccc12,n,n,n,n,n,n
O=C1C(Cl)=C(NCCCN2CCOCC2)C(=O)c2ccccc21,n,x,18µM,-96,13µM,x
COc1ccc2[nH]cc(CCNC(=O)COc3ccc4ccc(=O)oc4c3)c2c1,n,n,u,n,21µM,x
SMILES,Giardia kill,ELG1 DNA repair,DT40 TDP1 CPT,IL1B secr inh,DT40 TDP1 no CPT,TDP1 inh
O=C(COC(=O)/C=C/c1cccs1)NC1CC1,n,n,n,n,u,n
Cc1c(C(=O)N2CCc3ccccc3C2)sc2nc(-c3ccccc3)cn12,n,21µM,u,n,21µM,n
COC(=O)CSc1ccc2nnc(CCNS(=O)(=O)c3ccccc3)n2n1,u,n,n,n,n,n
COc1cccc(N2CCN(S(=O)(=O)c3cc(-c4cc(C)no4)ccc3C)CC2)c1,x,x,u,x,18µM,n
COc1ccc(OC)c(NC(=O)CSc2ccc(-c3sc(C)nc3C)nn2)c1,x,x,14.6µM,x,13µM,n
Cc1nn(-c2ccccc2)c(N)c1C1(O)C(=O)N(C)c2ccccc21 (stereo not given),n,n,23µM,n,u,n
Cc1ccc2cc(CN(Cc3ccc4c(c3)OCO4)Cc3nnnn3Cc3ccco3)c(=O)[nH]c2c1C,n,u,u,n,23µM,n
O=C(Nc1ccc2c(c1)OCO2)c1ccc(NC2CC2)c([N+](=O)[O-])c1,n,n,21µM,n,21µM,n
Cc1cc(C)c2cc(CN(CCN(C)C)C(=O)Nc3ccccc3Cl)c(=O)[nH]c2c1,n,u,u,n,14.6µM,n
CCOC(=O)c1cccc(NC(=O)CCc2nc(-c3ccc(C)cc3)no2)c1,n,u,u,n,23µM,n
COc1ccc2oc(C(=O)Nc3nnc(C)s3)c(C)c2c1,u,u,n,n,n,n
COC(=O)c1sc(-c2ccc(C(C)(C)C)cc2)cc1NC(=O)CCC(=O)O,n,u,16.4µM,n,u,n
CC(O)Cc1cn([C@@H](CCCCNC(=O)OC(C)(C)C)C(=O)N2CCN(C(=O)OC(C)(C)C)CC2)nn1 (stereo not given in full),u,n,n,n,n,n
CCCCC(=O)OC1=C(C(=O)c2ccccc2)N(CC)S(=O)(=O)c2ccccc21,x,x,20.6µM,x,7.31µM,n
COc1ccc(/C=N/Nc2snc(SC)c2C#N)cc1OC,n,u,16.4µM,n,u,n
CN(C)c1ccc(/C=C2\SC(=S)N(Nc3ncc(C(F)(F)F)cc3Cl)C2=O)cc1,n,n,8.2µM,n,8.2µM,n
COc1cc(/C=N/NC(=O)c2sc3nc(C)cc(C)c3c2N)ccc1O,n,n,u,-89,3.3µM,x
CN(Cc1ccccc1)C(=O)c1csc([C@@H]2O[C@H](CO)[C@H](O)[C@H](O)[C@H]2O)n1,x,x,n,n,n,x
CCNC(=S)N(CCc1ccc(OC)c(OC)c1)Cc1cc2cc(OC)ccc2[nH]c1=O,n,u,n,n,n,n
CCOCC(=O)NC1CCc2cc(OC)c(OC)c(OC)c2-c2ccc(SC)c(=O)cc21 (stereo not given),n,x,0.015µM,n,0.16µM,x
Cc1ccc(C(=O)Nc2cccc(C(F)(F)F)c2)cc1NC(=O)c1nccnc1N,n,u,n,n,n,n
Cc1nnc(C)n1/N=C/c1cc(Br)cc(Br)c1O,n,n,n,n,n,n
Cc1ccc(NC(=O)c2oc3ccccc3c2NC(=O)C2CCCCC2)cc1,x,x,u,x,u,n
CC(NC(=O)c1ccc2nc(CCc3ccccc3)oc2c1)c1ccccc1 (stereo not given),x,x,21µM,x,u,n
